Measurements as given in PubChem BioAssay.

These compounds were tested on Plasmodium falciparum Sir2 (PF13_0152, Sir2A) (assay: pfSir2 binders on small-molecule microarrays, primary screen, biochemical, small-molecule microarray, 635 nm fluorescence (AID 1098;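 also: score merges spot fluorescence intensity with its signal-to-noise ratio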)). Conditions: small-molecule microarray binding, fluorescence 635 nm; higher = more signal.

| Structure (SMILES) | composite z-score |
| --- | --- |
| COc1ccc([Si](C)(C)[C@H]2[C@H](CC(=O)N3CCC[C@H]3CO)O[C@@]3(C(=O)N(Cc4cccc(N5C(=O)COc6ccccc65)c4)c4ccccc43)[C@@H]2C)cc1 | 1.21 |
| CC(=O)OC[C@H]1O[C@H](C#CCCCc2ccccc2)C=C[C@@H]1OC(C)=O | 0.829 |
| CC(C)[C@H](NC(=O)OC(C)(C)C)[C@@H](O)CC(=O)OC(C)(C)C | -1.02 |
| COCCCNC(=O)[C@]1(CCC(=O)OC(C)(C)C)N=C(c2ccc(OCCCO)cc2)O[C@@H]1c1ccccc1N=[N+]=[N-] | 1.31 |
| C[C@@H]1C=CCC(=O)OC[C@H](C)C(=O)N[C@@H](C)C(=O)OC1 | 0.57 |
| COC(=O)[C@@]1(Cc2ccc(F)cc2)[C@H]2c3cc(C(=O)N(C)C)n(Cc4ccc(OC)c(OC)c4)c3C[C@H]2CN1C(=O)c1ccccc1 | -0.236 |
| CCCCCN1CC=CC23O[C@@H]4C=CCOC(=O)[C@@H]4[C@H]2C(=O)N(CCCCCCO)[C@@H]3C1=O (stereo not given in full) | 1.93 |
| COc1ccc(O[C@H]2C=C[C@@H](c3ccccc3)O[C@@H]2COC(=O)CCC(C)=NO[C@H](C)c2cn([C@@H]3COC[C@H]3O)nn2)cc1 | 0.716 |
| C#C[C@@H]1Oc2ccccc2S(=O)(=O)N2CCC[C@H]12 | -0.298 |
| CC(C)(C)OC(=O)CC[C@]1(C(N)=O)COC(c2ccc(OCCCO)cc2)=N1 | 0.755 |
| COc1ccc(O[C@H]2C=C[C@@H](c3ccccc3)O[C@@H]2COC(=O)CCC(C)=NOC[C@@H](C)[C@H](OCc2ccccc2)C(C)C)cc1 | -0.886 |
| Cc1ccc(F)cc1S(=O)(=O)N[C@@H]1CCN(Cc2ccc(CC(C)C)cc2)C1 | -0.242 |
| CCc1cc2c(nc1CC)CCN(CCC(C)=NOC(C)CN1CCCc3nc(C)c(C)cc31)C2 (stereo not given) | 1.05 |
| Cc1ccc(S(=O)(=O)N[C@@H]2COC(=O)[C@H](C)COC(=O)CC=C[C@H]2C)cc1 | -0.0259 |
| O=C1C[C@@H](O)[C@@H](O)[C@@H]2[C@@H]3C(=O)N(Cc4ccc5c(c4)OCO5)C(=O)[C@@H]3CC[C@@H]12 | 0.27 |
| CN1C(=O)[C@@]2(CCC(=O)OC(C)(C)C)N=C(c3ccc(OCCCO)cc3)O[C@H]2c2ccccc21 | 1.26 |
| COCCOC(=O)N1C(=O)[C@@]2(c3cc(C#CC4(O)CCCCCC4)ccc31)[C@H](C(=O)N1CCN(c3ncccn3)CC1)[C@H]1C(=O)O[C@H](c3ccccc3)[C@H](c3ccccc3)N1[C@@H]2c1ccc(OCCO)cc1 | 1.4 |
| CCOC(=O)[C@H](CC(C)C)NC(=O)CCC1CC(OC(=O)NCc2cccc3ccccc23)CC2(CCCC(COC(=O)NCCc3ccccc3OC)O2)O1 (stereo not given in full) | 0.766 |

| Structure (SMILES) | composite z-score |
| --- | --- |
| COC(=O)[C@H](C)NC(=O)CCC1CC(OC(=O)NCc2cccc3ccccc23)CC2(CCCC(COC(=O)NCCc3ccc(Cl)cc3)O2)O1 (stereo not given in full) | -0.0744 |
| O[C@@H](Cc1ccccc1)[C@H]1C2C=CCCC(c3ccccc3)=C2CN1Cc1cccc(Cl)c1 (stereo not given in full) | 0.0167 |
| O=C1[C@H]2[C@H]3[C@H](O)[C@H](O)CC(=NO[C@@H]4O[C@H](CO)[C@@H](O)[C@H](O)[C@H]4O)[C@@H]3CC[C@H]2C(=O)N1Cc1ccccc1 | 0.133 |
| COCCOC(=O)N1C(=O)[C@@]2(c3cc(C#CCNC(N)=O)ccc31)[C@H](c1ccccc1OCCO)N1[C@H](c3ccccc3)[C@H](c3ccccc3)OC(=O)[C@H]1[C@@H]2C(=O)N1CCN(c2ncccn2)CC1 | 1.61 |
| O=C1[C@H]2[C@H]3[C@H](O)[C@H](O)CC(=NO[C@@H]4O[C@H](CO)[C@@H](O)[C@H](O)[C@H]4O)[C@H]3CC[C@H]2C(=O)N1Cc1ccccc1 | 0.366 |
| CC(C)(C)N1C(=O)[C@H]2[C@H]3[C@H](O)[C@H](O)CC(=NO[C@@H]4O[C@H](CO)[C@@H](O)[C@H](O)[C@H]4O)[C@@H]3CC[C@H]2C1=O | 0.756 |
| O=C1[C@H]2[C@H]3[C@H](O)[C@H](O)CC(=NO[C@@H]4O[C@H](CO)[C@@H](O)[C@H](O)[C@H]4O)[C@H]3CC[C@H]2C(=O)N1C1CCCCC1 | 0.643 |
| CC[C@@H](c1ccccc1)n1c(=O)n2n(c1=O)[C@H]1[C@H](O)[C@@H]3O[C@@H]3C(=NOCC(C)C)[C@H]1CC2 | 0.315 |
| CCCC[C@@H](O)C1=C(C)C[C@H]2C(=O)N(Cc3ccccc3)C(=O)[C@H]2[C@H]1CO | 0.222 |
| CC(C)=C1C(=O)C(c2ccccc2)=C2CN3C(=O)N(CCc4ccccc4)C(=O)[C@]3(Cc3ccc(F)cc3)[C@H]21 | -0.0467 |
| N#Cc1ccc(NN2C(C(O)c3cc(C(F)(F)F)cc(C(F)(F)F)c3)C=CC3C(=O)N(c4ccccc4)C(=O)C32)cc1 (stereo not given) | 0.666 |
| [N-]=[N+]=NCc1ccccc1[C@@H]1OC(c2ccc(OCCCO)cc2)=N[C@]1(Cc1ccccc1)C(=O)N1CCOCC1 | 1.57 |
| CC(CCN1CCCCc2nc(C)c(C)cc21)=NOC(C)CN1CCCCc2nc(C)c(C)cc21 (stereo not given) | 1.62 |
| O=C(NN=C1C[C@@H](O)[C@@H](O)[C@@H]2[C@@H]3C(=O)N(c4cccc(Oc5ccccc5)c4)C(=O)[C@@H]3CC[C@H]12)OCc1ccccc1 | 0.373 |
| CCOC(=O)CCN1C(=O)[C@H]2[C@H]3[C@H](O)[C@H](O)CC(=O)[C@H]3CC[C@H]2C1=O | -0.0527 |
| O=C1O[C@@H](c2ccccc2)[C@@H](c2ccccc2)N2[C@@H](c3ccc(OCCO)cc3)[C@]3(C(=O)Nc4ccc(C#CCCO)cc43)[C@@H](C(=O)N3CCCCCCC3)[C@H]12 | 1.85 |
| c1ccc(C2NCCc3c2[nH]c2ccccc32)cc1 (stereo not given) | -0.214 |
